The record followed here is PubChem BioAssay (Tox21).

Values joined by “and” are separate entries in the source; they are usually repeats but may differ in a detail not shown here. Identical values can stand only once. Records with an inconclusive call do not appear. Where a call stands in place of a potency, no number is given. Active and inactive are the calls of the source. The call rests on the fitted dose curve; in most records, active means well fitted cell-killing curve with a large enough effect in the repeat runs; inconclusive means weak or mixed curves, or effect the other way; inactive means flat fitted curve, though single readings scatter.
Potency means the concentration at half of the fitted maximal effect.

The test can be described thus: qHTS RealTime-Glo MT Cell Viability Assay in HEK293 cells - 8 hour (AID 1224887). Further: nearly all actives have a fitted effect of over 50% in size. The following applies: RealTime-Glo luminescence; series mostly up to 76.8 µM. From the text: U.S. Tox21 Program National Center for Advancing Translational Sciences [NCATS] NIH Chemical Genomics Center [NCGC] U.S. Environmental Protection Agency [EPA] National Institutes of Environmental Health Sciences [NIEHS] National Toxicology Program [NTP] U.S. Food and Drug Administration [FDA] Tox21 Assay Overview: Measure of cell viability is critical in the cell-base assay. Analysis of cell viability is necessary for the characterization of cell responses to cytotoxic drugs and environmental stress. A RealTime-Glo MT Cell Viability Assay to monitor cell viability in real time of continues cell culture during 40 hours of compound treatment was used to screen Tox21 10K library compounds in Hek293 cells. The RealTime-Glo MT Cell Viability Assay is a nonlytic, homogeneous, bioluminescent method to measure cell viability in real time using a simple, plate-based method. The assay involves adding NanoLuc luciferase and a cell-permeant prosubstrate to cells in culture. Viable cells reduce the proprietary prosubstrate to generate a substrate for NanoLuc luciferase. This substrate diffuses from cells into the surrounding culture medium, where it is rapidly used by the NanoLuc Enzyme to produce a luminescent signal. The signal correlates with the number of viable cells, making the assay well suited for cytotoxicity studies.
Tox21 Assay Protocol Summary: The mixture of Hek293 cell suspension and reagents were dispensed at 600cells/6 ul/well in 1536-well tissue culture treated black solid bottom plates using a Multidrop dispenser. After the assay plates were incubated at a 37 C/5% CO2 incubator for 5 hours, 23 nL of compounds dissolved in DMSO, positive and negative controls was transferred to the assay plate by a pintool work station. The plates were incubated at 37 C for 40 hours. The luminescence intensity were measured at 0h, 8h, 16h, 24h, 32h and 40h time points using ViewLux plate reader during compound treatment.
For the molecule `Cc1ccc(N)c(C)c1`, the Potency entry is “inactive”. For `CCCC[N+](CCCC)(CCCC)CCCC` the value was “inactive”; for `C[C@]12C=CC3=C4CCC(=O)C=C4CC[C@H]3[C@@H]1CC[C@@H]2O`, “inactive”; for `C=C(Cl)Cl`, “inactive”. For the molecule `CCOc1cccc(C2(N3CCN(c4ccccc4)CC3)CCC(C)CC2)c1` (stereo not given), the Potency entry was “inactive”.

Take `Cc1nc2ccccc2c(=O)n1-c1ccccc1Cl`: the Potency was 24 µM (active). As to `COC1CC(=C(c2cccs2)c2cccs2)C[N+](C)(C)C1` (stereo not given), the Potency entry was “inactive”.

As for `CCNC(=O)NC(=O)/C(C#N)=N/OC`, the Potency entry is “inactive”. On to `CC1(C)CC(=O)CC(C)(C)N1[O]`, for which the Potency result is “inactive”. For `CCOC(C(=O)OCCN(C)C)(c1ccccc1)c1ccccc1`, the Potency entry is “inactive”. For `CC(CC(C(N)=O)(c1ccccc1)c1ccccc1)N(C)C` (stereo not given) the value was “inactive”; for `O=C(CCl)CCl`, “inactive”; for `CCOP(=S)(S)OCC`, “inactive”. On to `C[N+]1(CCC(C(N)=O)(c2ccccc2)c2ccccc2)CCCCC1`, for which the Potency result was “inactive”. Regarding `O=C(Cc1ccccc1)OCCc1ccccc1`, the Potency result is “inactive”. In the case of `CON(C)C(=O)Nc1ccc(Cl)cc1`, the Potency entry was “inactive”. On to `O=P(OCC(Br)CBr)(OCC(Br)CBr)OCC(Br)CBr` (stereo not given), for which the Potency is 24.9 µM (active).

Regarding `Nc1cccc2ccccc12`, the Potency result was “inactive”. For `CC(C)C1(C)N=C(c2ncccc2C(=O)O)NC1=O` (stereo not given), the Potency result was “inactive”. For `C=CC(=O)OCC` the value was “inactive”. With `c1ccc2c(c1)sc1ccccc12`, the Potency result is “inactive”. As to `C[CH2][Hg][S]c1ccccc1C(=O)O`, the Potency is 3.09 µM (active) and 4.25 µM (active). As to `CCCCCl`, the Potency result was “inactive”. On to `CC[N+]1(C)CCCC(OC(=O)C(O)(c2ccccc2)c2ccccc2)C1` (stereo not given), for which the Potency entry was “inactive”. For `O=S(=O)(c1ccccc1)c1ccccc1` the value was “inactive”; for `O=[N+]([O-])/C=C/c1ccccc1`, 14 µM (active) and 15.5 µM (active); for `CCCCCCCCn1sccc1=O`, 39 µM (active) and 40.8 µM (active). As to `O=C(Cc1ccccc1)c1ccccc1`, the Potency entry is “inactive”. For `CC(Cl)C(=O)O` (stereo not given) the value was “inactive”. Consider `CC(C)(C)NCC(O)c1ccccc1Cl` (stereo not given), for which the Potency entry is “inactive”.

Consider `Nc1ccccc1C(=O)OCC(O)CO` (stereo not given), for which the Potency entry is “inactive”. `OCCCl`: the Potency entry is “inactive”. In the case of `CN[C@@H](C)[C@H](O)c1ccccc1`, the Potency entry was “inactive”.

Take `CNC(=O)Oc1cccc(N=CN(C)C)c1`: the Potency result was “inactive”. For `SCc1ccccc1`, the Potency entry was “inactive”. To `O=C(O)C(Cl)(Cl)Br` belongs “inactive”. Take `C#CC(O)(C=CCl)CC` (stereo not given): the Potency result is “inactive”.

As for `CCC1(CCC(C)C)C(=O)NC(=O)NC1=O`, the Potency entry is “inactive”. With `CCSCc1ccccc1OC(=O)NC`, the Potency entry is “inactive”. Turning to `O=C(N[C@H]1CN2CCC1CC2)c1ccc2c(c1)OCCO2`, the Potency result was “inactive”.
